Measured values: PubChem BioAssay (EPA / NIEHS)
Inconclusive results are not listed. The source made the active and inactive calls. Rule for the calls: active = hit-call score of the fitted dose curve at least 0.9, where 1 is the maximum; inconclusive = response in the unintended direction; inactive = score below 0.9.

Target: Retinoic acid receptor RXR-alpha (Homo sapiens) (UniProt P19793)
Assay: ATG_RXRa_TRANS: Attagene TRANS-FACTORIAL HepG2 Assay for human Retinoid X Receptor alpha (RXRa) (AID 2283012)
How it was run: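 Cells (HepG2) carried transiently transfected GAL4-responsive reporter units. Following a 24 h chemical incubation, reporter mRNA induction was read via RT-PCR fragment analysis; DMSO served as negative control and baseline.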

Sequence of Retinoic acid receptor RXR-alpha (Homo sapiens) (P19793 whole entry, looked up): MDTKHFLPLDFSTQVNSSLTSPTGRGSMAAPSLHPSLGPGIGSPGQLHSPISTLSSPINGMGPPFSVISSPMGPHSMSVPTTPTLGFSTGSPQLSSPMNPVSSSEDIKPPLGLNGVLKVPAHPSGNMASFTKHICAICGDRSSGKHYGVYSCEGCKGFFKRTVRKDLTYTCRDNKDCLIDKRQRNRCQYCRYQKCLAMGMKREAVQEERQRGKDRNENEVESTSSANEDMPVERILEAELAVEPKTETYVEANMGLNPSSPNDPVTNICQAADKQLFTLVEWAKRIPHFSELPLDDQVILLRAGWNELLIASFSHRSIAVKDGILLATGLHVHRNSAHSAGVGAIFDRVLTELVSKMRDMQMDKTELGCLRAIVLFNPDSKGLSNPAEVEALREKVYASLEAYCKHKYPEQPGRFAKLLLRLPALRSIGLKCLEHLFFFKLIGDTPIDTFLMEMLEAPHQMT

Q: Which outcome does the source give for `COc1ccc(CCC(C)=O)cc1` here?
A: inactive

Q: How did the outcome turn out when `CCOC(=O)CN` was run?
A: inactive

Q: Which outcome does the source give for `Cc1ccc(-c2ccccc2)cc1` here?
A: inactive

Q: How did the outcome turn out when `CC(C)(C)OC(=O)c1ccc(O)cc1` was run?
A: inactive

Q: With `CCC1(C)NC(=O)NC1=O` (stereo not drawn) as the molecule, how does the outcome read?
A: inactive

Q: With `CCCCCCC(=O)c1ccccc1` as the molecule, how does the outcome read?
A: inactive

Q: For `CC(O)C1CCCCC1` (stereo not drawn), which outcome is on record?
A: inactive

Q: For `CCOCCOCCOCC`, which outcome is on record?
A: inactive

Q: `CCCCCCOC(=O)CCC` was tested. Which outcome did it give?
A: inactive

Q: For `OCc1cccc(Oc2ccccc2)c1`, which outcome is on record?
A: inactive

Q: `CCCCCCCCc1ccc(S(=O)(=O)O)cc1` was tested. Which outcome did it give?
A: inactive

Q: `CCCCCCCCCCCC(=O)OC[C@@H](O)[C@H]1OC[C@H](O)[C@H]1O` was tested. Which outcome did it give?
A: inactive

Q: Which outcome does the source give for `CCCCCCOCCOCCO` here?
A: inactive

Q: Which outcome does the source give for `COCCc1ccc(OCC(O)CNC(C)C)cc1` (stereo not drawn) here?
A: inactive

Q: With `CC(=O)C(C)O` (stereo not drawn) as the molecule, how does the outcome read?
A: inactive

Q: Which outcome does the source give for `O=C1OC(=O)c2c(Br)c(Br)c(Br)c(Br)c21` here?
A: inactive

Q: For `COC(=O)c1ccc(OC)cc1`, which outcome is on record?
A: inactive

Q: With `FC(F)(F)COCC(F)(F)F` as the molecule, how does the outcome read?
A: inactive

Q: Which outcome does the source give for `N#Cc1cscn1` here?
A: inactive

Q: How did the outcome turn out when `CCOc1ccccc1O` was run?
A: inactive

Q: How did the outcome turn out when `CC(=O)NCCO` was run?
A: inactive

Q: `CC1=C(Br)C(=O)C(Br)=C/C1=C(/c1ccccc1S(=O)(=O)O)c1cc(Br)c(O)c(Br)c1C` was tested. Which outcome did it give?
A: inactive

Q: For `COC(=O)C=C(C)CCC=C(C)C`, which outcome is on record?
A: inactive

Q: With `CCCC(C)C(O)CC` (stereo not drawn) as the molecule, how does the outcome read?
A: inactive

Q: For `O=c1[nH]c(=O)c2cn[nH]c2[nH]1`, which outcome is on record?
A: inactive

Q: `COc1cc(CCC(C)=O)ccc1O` was tested. Which outcome did it give?
A: inactive

Q: With `CCCC[O][Al]([O]CCCC)[O]CCCC` as the molecule, how does the outcome read?
A: inactive

Q: With `Cc1ccc2c(c1)C(=O)OC2=O` as the molecule, how does the outcome read?
A: inactive

Q: Which outcome does the source give for `CC(=O)O[C@@H]1CC2CCC1(C)C2(C)C` (stereo partly drawn) here?
A: inactive

Q: With `COC(=O)c1ccc(C)cc1C1=NC(C)(C(C)C)C(=O)N1` (stereo not drawn) (tested in a mixture with another compound) as the molecule, how does the outcome read?
A: inactive

Q: How did the outcome turn out when `CN1CCOCC1` was run?
A: inactive

Q: For `CCCCCCCCN1CCCC1=O`, which outcome is on record?
A: inactive

Q: Which outcome does the source give for `C=C1CC[C@H](O)C/C1=C/C=C1\CCC[C@]2(C)[C@@H]([C@H](C)/C=C/[C@H](C)C(C)C)CC[C@@H]12` here?
A: inactive

Q: Which outcome does the source give for `CCc1ccc(O)cc1` here?
A: inactive

Target: human Retinoid X Receptor beta (RXRb), RXRB (gene 6257) (UniProt P28702)
Assay: ATG_RXRb_TRANS: Attagene TRANS-FACTORIAL HepG2 Assay for human Retinoid X Receptor beta (RXRb) (AID 2283013)
How it was run: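 Multiplexed TRANS reporter assay in HepG2; 24 h dosing; reporter mRNA by RT-PCR/CE fluorescence; gain-of-signal relative to DMSO.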

Sequence of human Retinoid X Receptor beta (RXRb), RXRB (gene 6257) (P28702 whole entry, looked up): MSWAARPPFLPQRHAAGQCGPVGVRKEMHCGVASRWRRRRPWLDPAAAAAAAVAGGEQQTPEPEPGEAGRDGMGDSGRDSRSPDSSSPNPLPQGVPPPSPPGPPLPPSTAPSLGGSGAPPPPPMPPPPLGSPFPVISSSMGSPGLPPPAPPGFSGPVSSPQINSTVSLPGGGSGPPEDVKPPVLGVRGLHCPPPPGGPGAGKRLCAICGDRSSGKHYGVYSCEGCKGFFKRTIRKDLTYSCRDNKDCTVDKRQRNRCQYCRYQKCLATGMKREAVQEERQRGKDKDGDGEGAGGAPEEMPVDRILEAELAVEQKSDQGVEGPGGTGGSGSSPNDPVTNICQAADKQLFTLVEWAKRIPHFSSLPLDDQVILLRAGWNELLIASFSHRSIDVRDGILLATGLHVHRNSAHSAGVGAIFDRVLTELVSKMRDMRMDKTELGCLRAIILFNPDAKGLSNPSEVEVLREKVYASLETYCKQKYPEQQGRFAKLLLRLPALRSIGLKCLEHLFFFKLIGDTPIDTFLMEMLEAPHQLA

Q: For `COc1ccc(CCC(C)=O)cc1`, which outcome is on record?
A: inactive

Q: `CCOC(=O)CN` was tested. Which outcome did it give?
A: inactive

Q: How did the outcome turn out when `Cc1ccc(-c2ccccc2)cc1` was run?
A: inactive

Q: For `CCCCCCOC(=O)CCC`, which outcome is on record?
A: inactive

Q: For `OCc1cccc(Oc2ccccc2)c1`, which AC50 is on record?
A: 100 µM (active)

Q: Which outcome does the source give for `CCCCCCCCc1ccc(S(=O)(=O)O)cc1` here?
A: inactive

Q: For `CCCCCCCCCCCC(=O)OC[C@@H](O)[C@H]1OC[C@H](O)[C@H]1O`, which outcome is on record?
A: inactive

Q: How did the outcome turn out when `CC(=O)NCCO` was run?
A: inactive

Q: With `Cc1ccc2c(c1)C(=O)OC2=O` as the molecule, how does the outcome read?
A: inactive
